Test results taken from PubChem BioAssay (NCATS).
Results filed as inconclusive are left out. Values without a mark were called inactive. The source made the active and inactive calls. Calls follow the shape of the dose curve; as a rule, active = well fitted cell-killing curve with a large enough effect; inconclusive = small, poorly fitted or top-dose-only effect, or effect the other way; inactive = no such curve, though single readings can be large or run the other way.

Tests used:
[1] = Quantitative High-Throughput drug screen in 47 multiple myeloma cell lines against the NCATS MIPE library collection: KMS28PE_JCRB cell viability assay (AID 1918983); also: nearly all actives have a fitted effect of over 35% in size
Procedure, shortened: (§1)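 ATP-based CellTiter-Glo luminescence after 48 h drug exposure (37 °C, 5% CO2) of 500 myeloma cells per well. DMSO-only wells set 100% viability, media-only wells 0%; MIPE 4.0 library added by pin tool.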

[2] = Quantitative High-Throughput drug screen in 47 multiple myeloma cell lines against the NCATS MIPE library collection: L363_DSMZ cell viability assay (AID 1918984); also: nearly all actives have a fitted effect of over 40% in size
Procedure, shortened: as §1

[3] = Quantitative High-Throughput drug screen in 47 multiple myeloma cell lines against the NCATS MIPE library collection: OCIMY7_PLB cell viability assay (AID 1918987); conditions: OCI-MY7 myeloma viability, CellTiter-Glo ATP, 48 h; viability (% of DMSO): at 45.8 µM (top of the series); also: nearly all actives have a fitted effect of over 65% in size
Procedure, shortened: as §1

[4] = Quantitative High-Throughput drug screen in 47 multiple myeloma cell lines against the NCATS MIPE library collection: OCIMY5_PLB cell viability assay (AID 1918988); also: nearly all actives have a fitted effect of over 65% in size
Procedure, shortened: as §1

[5] = Quantitative High-Throughput drug screen in 47 multiple myeloma cell lines against the NCATS MIPE library collection: OPM1_PLB cell viability assay (AID 1918989); also: nearly all actives have a fitted effect of over 40% in size
Procedure, shortened: as §1

[6] = Quantitative High-Throughput drug screen in 47 multiple myeloma cell lines against the NCATS MIPE library collection: SKMM1_PLB cell viability assay (AID 1919863); conditions: SKMM1 myeloma viability, CellTiter-Glo ATP, 48 h; viability: stronger effect = lower value; also: nearly all actives have a fitted effect of over 35% in size
Procedure, shortened: as §1

[7] = Quantitative High-Throughput drug screen in 47 multiple myeloma cell lines against the NCATS MIPE library collection: U266_ATCC cell viability assay (AID 1919864); also: nearly all actives have a fitted effect of over 35% in size
Procedure, shortened: as §1

[8] = Quantitative High-Throughput drug screen in 47 multiple myeloma cell lines against the NCATS MIPE library collection: XG6_PLB cell viability assay (AID 1919865); also: nearly all actives have a fitted effect of over 40% in size
Procedure, shortened: as §1

[9] = Quantitative High-Throughput drug screen in 47 multiple myeloma cell lines against the NCATS MIPE library collection: XG1_PLB cell viability assay (AID 1919866); also: nearly all actives have a fitted effect of over 35% in size
Procedure, shortened: as §1

[10] = Quantitative High-Throughput drug screen in 47 multiple myeloma cell lines against the NCATS MIPE library collection: VP6_DJ cell viability assay (AID 1919867); also: nearly all actives have a fitted effect of over 40% in size
Procedure, shortened: as §1

[11] = Quantitative High-Throughput drug screen in 47 multiple myeloma cell lines against the NCATS MIPE library collection: UTMC2_PLB cell viability assay (AID 1919868); conditions: CellTiter-Glo ATP luminescence, 48 h; viability (% of DMSO control): at 45.8 µM (top of the series); also: nearly all actives have a fitted effect of over 55% in size
Procedure, shortened: as §1

[12] = Quantitative High-Throughput drug screen in 47 multiple myeloma cell lines against the NCATS MIPE library collection: PE2_PLB cell viability assay (AID 1919869); also: nearly all actives have a fitted effect of over 35% in size
Procedure, shortened: as §1

[13] = Quantitative High-Throughput drug screen in 47 multiple myeloma cell lines against the NCATS MIPE library collection: PCM6_Riken cell viability assay (AID 1919870); also: nearly all actives have a fitted effect of over 30% in size
Procedure, shortened: as §1

[14] = Quantitative High-Throughput drug screen in 47 multiple myeloma cell lines against the NCATS MIPE library collection: RPMI8226_ATCC cell viability assay (AID 1919871); also: nearly all actives have a fitted effect of over 30% in size
Procedure, shortened: as §1

[15] = Quantitative High-Throughput drug screen in 47 multiple myeloma cell lines against the NCATS MIPE library collection: OPM2_DSMZ cell viability assay (AID 1919872); also: nearly all actives have a fitted effect of over 30% in size
Procedure, shortened: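 Steps: seed 500 cells per well; pin-transfer MIPE 4.0 library; incubate 48 h at 37C, 5% CO2, humidified; add CellTiter-Glo, 5 min room temperature; read luminescence.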

[16] = Quantitative High-Throughput drug screen in 47 multiple myeloma cell lines against the NCATS MIPE library collection: KMS11_JCRBsus cell viability assay (AID 1919873); also: nearly all actives have a fitted effect of over 50% in size
Procedure, shortened: as §1

[17] = Quantitative High-Throughput drug screen in 47 multiple myeloma cell lines against the NCATS MIPE library collection: KMS28BM_JCRB cell viability assay (AID 1919874); also: nearly all actives have a fitted effect of over 35% in size
Procedure, shortened: as §1

[18] = Quantitative High-Throughput drug screen in 47 multiple myeloma cell lines against the NCATS MIPE library collection: KMS34_JCRB cell viability assay (AID 1918985); also: nearly all actives have a fitted effect of over 40% in size
Procedure, shortened: as §1
Potency is read from the fitted curve at half-maximal effect.

For `COc1cccc2c1C(=O)c1c(O)c3c(c(O)c1C2=O)C[C@@](O)(C(C)=O)C[C@H]3O[C@H]1C[C@H](N)[C@H](O)[C@H](C)O1`, the Potency [1] was 83.3 nM (active), the Potency [2] was 118 nM (active) and the Potency [3] was 418 nM (active). For the same molecule, the Potency [4] was 46.9 nM (active), the Potency [5] was 105 nM (active) and the Potency [6] was 166 nM (active). For the same molecule, the Potency [7] was 166 nM (active), the Potency [8] was 46.9 nM (active) and the Potency [9] was 105 nM (active). The Potency [10] was 41.8 nM (active), the Potency [11] was 11.8 nM (active) and the Potency [12] was 41.8 nM (active). The Potency [13] was 29.6 nM (active), the Potency [14] was 235 nM (active) and the Potency [15] was 166 nM (active). The Potency [16] was 93.5 nM (active) and the Potency [17] was 29.6 nM (active).
With `COc1cc2c(Nc3ccc(Cl)c(Cl)c3F)ncnc2cc1OCC1C[C@@H]2CN(C)C[C@H]2C1` the Potency [1] was 16600 nM (active), the Potency [2] was 1660 nM (active) and the Potency [3] was 209 nM (active). The Potency [4] was 1870 nM (active), the Potency [5] was 3320 nM (active) and the Potency [7] was 23500 nM (active). For the same molecule, the Potency [8] was 1050 nM (active), the Potency [9] was 2350 nM (active) and the Potency [10] was 2640 nM (active). For the same molecule, the Potency [11] was 2350 nM (active), the Potency [12] was 1870 nM (active) and the Potency [13] was 1320 nM (active). The Potency [14] was 8330 nM (active), the Potency [15] was 20900 nM (active) and the Potency [16] was 5900 nM (active). For the same molecule, the Potency [17] was 8330 nM (active).
With `O=C1NCCc2[nH]c(-c3ccncc3)cc21` the Potency [1] was 4690 nM (active), the Potency [2] was 2350 nM (active) and the Potency [3] was 2090 nM (active). The Potency [4] was 8330 nM (active), the Potency [5] was 4690 nM (active) and the Potency [6] was 5260 nM (active). For the same molecule, the Potency [7] was 2640 nM (active), the Potency [8] was 1870 nM (active) and the Potency [9] was 2090 nM (active). The Potency [10] was 3720 nM (active), the Potency [11] was 3720 nM (active) and the Potency [12] was 1870 nM (active). The Potency [14] was 16600 nM (active) and the Potency [16] was 5260 nM (active).
In the case of `CCC[C@H]1C[C@H](C(=O)N[C@@H]([C@@H]2O[C@@H](SC)[C@@H](O)[C@@H](O)[C@@H]2O)[C@H](C)Cl)N(C)C1`, the Potency [1] is reported as “inactive”, the Potency [2] is reported as “inactive” and the Potency [3] is reported as “inactive”. The Potency [4] was “inactive”, the Potency [5] was “inactive” and the Potency [8] was “inactive”. For the same molecule, the Potency [9] was “inactive”, the Potency [10] was “inactive” and the Potency [14] was “inactive”. For the same molecule, the Potency [15] was “inactive”, the Potency [16] was “inactive” and the Potency [17] was “inactive”.
In the case of `Nc1cccc2c1C(=O)N(C1CCC(=O)NC1=O)C2=O` (configuration not stated), the Potency [1] is reported as 83.3 nM (active), the Potency [2] is reported as “inactive” and the Potency [18] is reported as 2.1 nM (active). The Potency [7] was “inactive”, the Potency [8] was “inactive” and the Potency [11] was “inactive”. The Potency [12] was “inactive”, the Potency [13] was “inactive” and the Potency [15] was 1.2 nM (active). The Potency [17] was “inactive”.
With `CC(C)N(CC[C@H](c1ccccc1)c1cc(CO)ccc1O)C(C)C` the Potency [1] was “inactive”, the Potency [2] was “inactive” and the Potency [18] was “inactive”. For the same molecule, the Potency [8] was “inactive”, the Potency [9] was “inactive” and the Potency [10] was “inactive”. For the same molecule, the Potency [12] was “inactive”, the Potency [13] was “inactive” and the Potency [14] was “inactive”. For the same molecule, the Potency [16] was “inactive” and the Potency [17] was 1050 nM (active).
With `C=CCNc1c(O)cc2c(O)c1C[C@@H](C)C[C@H](OC)[C@@H](O)[C@@H](C)C=C(C)[C@H](OC(N)=O)[C@@H](OC)C=CC=C(C)C(=O)N2` the Potency [1] was 418 nM (active), the Potency [2] was 33.2 nM (active) and the Potency [3] was 209 nM (active). The Potency [4] was 235 nM (active), the Potency [5] was 526 nM (active) and the Potency [6] was 264 nM (active). The Potency [7] was 418 nM (active), the Potency [8] was 1050 nM (active) and the Potency [9] was 418 nM (active). The Potency [10] was 118 nM (active), the Potency [11] was 418 nM (active) and the Potency [14] was 418 nM (active). For the same molecule, the Potency [15] was 1660 nM (active), the Potency [16] was 46.9 nM (active) and the Potency [17] was 935 nM (active).
For `CCOc1cc2c(c(F)c1OCC)C(=N)N(CC(=O)c1cc(N3CCOCC3)c(OC)c(C(C)(C)C)c1)C2`, the Potency [1] was 20900 nM (active), the Potency [18] was 23500 nM (active) and the Potency [3] was 7430 nM (active). The Potency [4] was 16600 nM (active), the Potency [5] was 14800 nM (active) and the Potency [6] was 20900 nM (active). For the same molecule, the Potency [8] was 9350 nM (active), the Potency [9] was 8330 nM (active) and the Potency [10] was 9350 nM (active). The Potency [11] was 7430 nM (active), the Potency [13] was 7430 nM (active) and the Potency [14] was 18700 nM (active). The Potency [15] was 18700 nM (active), the Potency [16] was 7430 nM (active) and the Potency [17] was 8330 nM (active).
In the case of `CN[C@@H]1C[C@H]2O[C@@](C)([C@H]1OC)n1c3ccccc3c3c4c(c5c6ccccc6n2c5c31)C(=O)N[C@H]4O`, the Potency [1] is reported as 833 nM (active), the Potency [18] is reported as 372 nM (active) and the Potency [3] is reported as 23.5 nM (active). The Potency [4] was 264 nM (active), the Potency [5] was 93.5 nM (active) and the Potency [6] was 5900 nM (active). For the same molecule, the Potency [7] was 1050 nM (active), the Potency [8] was 83.3 nM (active) and the Potency [9] was 148 nM (active). The Potency [10] was 46.9 nM (active), the Potency [11] was 148 nM (active) and the Potency [12] was 118 nM (active). The Potency [13] was 148 nM (active), the Potency [14] was 2090 nM (active) and the Potency [15] was 1050 nM (active). The Potency [16] was 264 nM (active) and the Potency [17] was 469 nM (active).
For `CCc1cnn2c(NCc3ccc[n+]([O-])c3)cc(N3CCCC[C@@H]3CCO)nc12`, the Potency [1] was 29.6 nM (active), the Potency [18] was 14.8 nM (active) and the Potency [3] was 41.8 nM (active). For the same molecule, the Potency [4] was 20.9 nM (active), the Potency [5] was 26.4 nM (active) and the Potency [6] was 33.2 nM (active). The Potency [7] was 37.2 nM (active), the Potency [9] was 23.5 nM (active) and the Potency [10] was 18.7 nM (active). For the same molecule, the Potency [11] was 18.7 nM (active), the Potency [12] was 29.6 nM (active) and the Potency [13] was 10.5 nM (active). The Potency [14] was 37.2 nM (active), the Potency [15] was 29.6 nM (active) and the Potency [17] was 29.6 nM (active).
